G9a block: inhibitors of human histone lysine methyltransferase G9a. Q96KQ7. G9a H3K9 monomethylation, AlphaScreen, 2 h. Potency, µM (titrated, usually from 102 µM), without a hit: at the top dose activity, negative = inhibition, most hits filed as inhibitors. 8.8% of 350,000 active. AID 504332; further: potency means the concentration at half of the fitted maximal effect; nearly all actives have a fitted effect of over 75% in size
Target sequence (Q96KQ7 913-1193 limits assumed): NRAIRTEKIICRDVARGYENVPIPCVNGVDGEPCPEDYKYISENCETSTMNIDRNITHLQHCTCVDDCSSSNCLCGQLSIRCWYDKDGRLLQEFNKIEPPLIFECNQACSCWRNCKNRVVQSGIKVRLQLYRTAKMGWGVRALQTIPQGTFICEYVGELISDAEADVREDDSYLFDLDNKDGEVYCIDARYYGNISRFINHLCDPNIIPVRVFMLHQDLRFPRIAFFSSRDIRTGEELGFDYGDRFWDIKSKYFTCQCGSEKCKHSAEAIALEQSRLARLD
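Readings reflect AlphaScreen signal from monomethyl-H3K9 antibody detection. HMT at 20 nM; substrate b-H3K9 500 nM; cofactor SAM 20 uM; 2 h RT reaction; compounds tested as titrations in qHTS with 15 min preincubation.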
Tau ThT inhib: inhibitors of human tau fibril formation, thioflavin T binding; P10636; recombinant tau K18 P301L, heparin-induced fibrillization, ThT fluorescence; Potency, µM (series often up to 57.4 µM), without a hit: top-dose activity, negative = inhibition, usual class: inhibitors; 2.1% of 270,000 active; AID 1460; further: potency means the concentration at half of the fitted maximal effect; nearly all actives have a fitted effect of over 55% in size
Target sequence (P10636 561-689 P618L limits assumed): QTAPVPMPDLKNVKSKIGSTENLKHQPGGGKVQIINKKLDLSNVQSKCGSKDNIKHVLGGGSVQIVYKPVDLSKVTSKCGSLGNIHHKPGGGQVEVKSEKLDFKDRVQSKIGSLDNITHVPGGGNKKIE
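Fibril formation assay: tau K18 P301L at 15 uM with trace Alexa 594 label, heparin inducer 20 uM, pH 7 sodium acetate buffer, 37 C for 6 hr; endpoint ThT signal.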
Sfp inh: blocks B. subtilis Sfp PPTase activity. AID 1490. Potency, µM, for inactives: largest response in the series, negative = inhibition, most hits filed as inhibitors. 3.5% of 310,000 active. Biochemical Sfp PPTase activity, qHTS;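 further: the enzyme is Sfp with the accession as filed and its product quenches rhodamine fluorescence; potency means the concentration at half of the fitted maximal effect; 0% = enzyme reaction without inhibitor and -100% = no enzyme wells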
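After 15 min at room temperature with compound, 15 nM Sfp received 5 uM rhodamine-CoA plus 12.5 uM BHQ-2-ybbR (50 mM Hepes pH 7.6, 10 mM MgCl2). Rate came from the fluorescence difference over 30 min, ex 525/em 598 nm.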
Tau fluor cs: counter-screen for tau fibril formation inhibitors | tau K18 P301L Alexa594 fluorescence, heparin fibrillization | Potency, µM (series often up to 57.7 µM), for inactives: at the highest dose activity change, negative = decrease | 0.93% of 280,000 active; further: potency means the concentration at half of the fitted maximal effect; nearly all actives have a fitted effect of over 55% in size
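Human tau K18 P301L (15 uM unlabeled, 0.24 uM Alexa 594-labeled) in 100 mM sodium acetate pH 7 with 20 uM heparin, 6 hr at 37 C. ThT 30 uM added, 1 hr ambient; Alexa 594 FP and total fluorescence read at 555/632 nm.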
Tau FP inhib: inhibitors of human tau fibril formation. P10636. K18 P301L tau heparin fibrillization, Alexa594 FP, 6 h. Potency, µM (top dose mostly 57.7 µM), inactives show at the highest dose activity, negative = inhibition, most hits filed as inhibitors. 0.39% of 280,000 active. AID 1468; further: potency means the concentration at half of the fitted maximal effect; nearly all actives have a fitted effect of over 55% in size
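FP of Alexa 594-tau after heparin (20 uM) induction. Substrate: human K18 P301L, 15 uM unlabeled, 0.24 uM labeled. Buffer 100 mM sodium acetate pH 7. 6 hr, 37 C.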
FBPA coupling cs: coupling enzyme interference in Giardia aldolase counter-screen. coupling enzyme system counterscreen, AmpLite Red fluorescence. AID 2472. 0.67% of 290,000 active. activity change, negative = inhibition, % at 58.2 µM, hits read low; in the data active means activity change below about -30%
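Counterscreen lacking aldolase: glyceraldehyde-3-phosphate coupling-enzyme reagent preincubated 10 min at RT with compound (at 57.5 uM final), then substrate/coupling system with AmpLite Red added; fluorescence read at 525/598 nm after 20 min RT.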
An asterisk follows results filed as active; u = inconclusive; x = no result shown; ! = not confirmed by another sample; [ ] = dose if it differs, or a comment. A selection: hits, their analogues and other compounds. The true share with any hit is near 11%. Unless noted, the call rests on the fitted dose curve; in most records, active means well fitted curve in the direction sought with a large enough effect; inconclusive means small, poorly fitted or top-dose-only effect, or another doubt; inactive means no such curve, though single readings can be large; an effect the other way counts as inactive or inconclusive. Unless noted, on the % scale 0 is the no-effect control and ±100 the full control effect.

SMILES	G9a block	Tau ThT inhib	Sfp inh	Tau fluor cs	Tau FP inhib	FBPA coupling cs
CC1=NN(c2ccccc2)C(=O)/C1=C/c1c(O)[nH]c(=O)[nH]c1=O	40µM*	u	4%	-10%	-10%	0
Cc1cc(C(=O)CN2CCCC2)c(C)n1-c1ccc(F)cc1	1%[12.7 µM]	-3%	15%	22%	2%	0
FC(F)(F)c1ccc2c(c1)N(CCCN1CCN(CCCl)CC1)c1ccccc1S2	10µM*	u	50µM*	u	8%	-4
NC(=O)c1sc2nc3c(c(-c4cccs4)c2c1N)CCCC3	22µM*	-15%	-17%	-5%	11%	-2
CCOc1ccccc1NC(=O)c1sc2nc3c(cc2c1N)CN(Cc1ccccc1)CC3	u	-14%	x	u	17%	x
CCC(C)N=Cc1c(O)n(-c2ccccc2)c(=O)[nH]c1=O (configuration not stated)	10µM*	-4%	-29%	0%	5%	-2
CC[C@@H](CO)NC(=O)[C@H]1C=C2c3cccc4c3c(cn4C)C[C@H]2N(C)C1	35%[12.7 µM]	u	56µM*	-24%	-1%	-42*
Cc1ccc(C)c(N2CCN(C(=O)C3CCN(Cc4nc(-c5cccc(Cl)c5)oc4C)CC3)CC2)c1	u	u	x	-27%	-10%	x
O=S(=O)(c1ccc(Cl)cc1)c1cc(Cl)c(Cl)cc1Cl	x	x	-20%	x	x	-4
O=C1NC(=O)N(c2cccc(Br)c2)C(=O)/C1=C/c1ccsc1	10µM*	u	20µM*	-15%	-9%	-6
CC(=O)n1cc(C=C2C(=O)NC(=O)NC2=O)c2ccccc21	10µM*	x	22µM*	x	x	0
CN1c2ccc([N+](=O)[O-])cc2CC2(C(=O)NC(=O)N(c3ccccc3)C2=O)C1c1ccccc1 (configuration not stated)	-10%[59 µM]	u	30%	-11%	3%	9
O=[N+]([O-])C(Br)(CO)CO	1.8µM*	x	8.9µM*	x	x	x
Cc1ccc(C[N+](C)(C)C)o1	2%[59 µM]	-4%	-1%	-7%	u	-3
CN1CC(C(=O)c2ccc(Cl)cc2)C(c2ccc(N(C)C)cc2)C1 (configuration not stated)	35µM*	5%	2%	-1%	8%	1
C/C=C1/C[N@@+]2(C)CC[C@]34C(=C(C=O)[C@H]1C[C@H]32)Nc1ccccc14	u	-2%	u	3%	-2%	x
N#CC(C#N)=NNc1cccc(Cl)c1	x	4.5µM*	56µM*	u	u	19
CC(C)[C@H](NC(=O)[C@H](CC(=O)O)NC(=O)[C@H](Cc1ccccc1)NC(=O)[C@@H](C)NC(=O)[C@@H](N)Cc1ccc(O)cc1)C(=O)N[C@H](C(=O)NCC(N)=O)C(C)C	x	x	-14%	x	x	-3
CC(C)NS(=O)(=O)c1ccc(OCC(=O)N2CCN(Cc3ccccc3)CC2)c(Cl)c1	45µM*	-3%	-26%	-5%	8%	1
CCOC(=O)CSCCOc1ccc(C=C2C(=O)NC(=O)NC2=O)cc1OC	22µM*	u	-85%	-6%	u	1
CN1CCN(Cc2nc3ccccc3n2C)CC1	u	-10%	8%	-3%	-2%	0
CCCC(=O)c1cc(CP(=O)(OCC)OCC)oc1C	7.9µM*	-15%	u	-10%	-5%	0
CNCCc1c[nH]c2ccc(O)cc12	10µM*	-9%	-1%	-13%	-15%	-5
O=c1c2ccccc2[nH]c(=S)n1-c1cccnc1	x	-9%	-6%	-10%	-3%	-8
O=C(O)CCC(CP(=O)(O)O)C(=O)O (configuration not stated)	x	x	-7%	x	x	1
SMILES	G9a block	Tau ThT inhib	Sfp inh	Tau fluor cs	Tau FP inhib	FBPA coupling cs
C=CCn1c(O)c(/C(CC)=N/NC(=S)Nc2ccccc2)c(=O)[nH]c1=O	x	u	22µM*	-28%	7%	-2
c1ccc2c(c1)[nH]c1cnccc12	81%[59 µM]	4%	-14%	-11%	2%	-3
CCN1CCN(Cc2ccccc2C)CC1	3%[12.7 µM]	3%	7%	-4%	-10%	1
COc1ccc(CN2C(=O)NC(=O)/C(=C/c3ccoc3)C2=O)cc1	18µM*	-2%	u	9%	5%	0
O=c1[nH]c(=O)n(-c2ccccc2F)c(O)c1/C=C1\C=Nc2ccccc21	u	x	35µM*	x	x	2
CN(C)CCCNCC(=O)Nc1ccc(Cl)cc1C(=O)c1ccccc1	u	-5%	56µM*	1%	8%	0
c1cncc([C@H]2CCCCN2)c1	x	3%	10%	3%	-3%	0
CC(C)[C@H](CO)Nc1nc(Nc2cccc(Cl)c2)c2ncn(C(C)C)c2n1	x	u	14%	u	u	0
O=C1C=C2C(=CCOC2O)O1 (configuration not stated)	-41%[2.33 µM]	2.2µM*	-28%	-19%	2µM*	0
Cc1ccc(N2C(=O)NC(=O)C3(Cc4ccccc4N4CCN(c5ccccc5)CC43)C2=O)cc1 (configuration not stated)	7.1µM*	u	-12%	-16%	-14%	-3
O=C(NC1CN2CCC1CC2)c1ccc(-c2ccc([N+](=O)[O-])cc2)o1 (configuration not stated)	u	3%	56µM*	-2%	0%	1
CC1=C(O)C(=O)[C@H]2O[C@@H]2C1=O	x	2µM*	4µM*	u	4µM*	-10
CCOP(=O)(Cc1ccc(C#N)o1)OCC	u	5%	8%	10%	-3%	2
Clc1ccc(Cl)cc1	29%[59 µM]	2%	26%	1%	1%	1
CCCCCc1nc2ccccc2c(=O)n1-c1ccc(C)cc1	0%[59 µM]	0%	x	-8%	-10%	x
CCCCOc1ccc(C(=O)NCCc2csc(-c3ccc(OC)cc3)n2)cc1	7%[59 µM]	u	x	-13%	0%	x
CCN(CC)CCOC(=O)C(C)(c1ccccc1)c1ccccc1	-46%[12.7 µM]	x	4%	x	x	x

Assay outcomes (PubChem)
